Screens: PubChem, National Center for Advancing Translational Sciences (NCATS)
Only some compounds are listed: those with a hit (about 19% of all), similar ones and a draw of the others.
RORgamma inh – ROR gamma (mouse) transcription inhibition. P51450. Potency, µM (highest dose often 53.6 µM), inactives show top-dose activity change, negative = inhibition, most hits filed as inhibitors. Drosophila S2 Gal4-RORgamma UAS-luciferase reporter, 20 h. AID 2551. hit rate 5.4% among 310,000; further: nearly all actives have a fitted effect of over 60% in size
Target sequence (P51450 whole entry, looked up, the tested form may be a part): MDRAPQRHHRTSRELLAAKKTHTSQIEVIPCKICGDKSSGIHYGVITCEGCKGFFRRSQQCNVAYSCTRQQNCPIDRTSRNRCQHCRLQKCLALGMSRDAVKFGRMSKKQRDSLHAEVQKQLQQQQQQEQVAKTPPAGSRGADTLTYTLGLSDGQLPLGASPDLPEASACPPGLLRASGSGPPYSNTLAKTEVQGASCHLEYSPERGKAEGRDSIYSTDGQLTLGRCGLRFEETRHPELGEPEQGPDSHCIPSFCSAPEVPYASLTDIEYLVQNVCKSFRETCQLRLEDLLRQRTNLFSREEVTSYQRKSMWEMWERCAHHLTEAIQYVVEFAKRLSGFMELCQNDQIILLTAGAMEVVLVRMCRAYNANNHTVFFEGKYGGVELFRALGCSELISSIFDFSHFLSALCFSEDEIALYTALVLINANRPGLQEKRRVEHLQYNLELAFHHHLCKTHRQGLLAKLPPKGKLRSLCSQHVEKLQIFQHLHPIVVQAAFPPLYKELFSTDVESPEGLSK
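Luciferase reporter read in Schneider cells carrying Gal4-RORγ (mouse) and UAS-Photinus luciferase; cells given compound 1 h before 700 uM copper sulfate induction, then incubated 20 h at ambient temperature.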
VP16 counter – Gal4-VP16 reporter inhibition counter-screen; Drosophila S2 Gal4-VP16 UAS-luciferase, luminescence, 20 h; Potency, µM (top dose mostly 53.6 µM), for inactives: at the highest dose activity, negative = inhibition, most hits filed as inhibitors; hit rate 3.5% among 310,000;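 further: Gal4-VP16 expression switched on by copper sulfate through the metallothionein promoter; nearly all actives have a fitted effect of over 50% in size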
DT40 TDP1 no CPT – qHTS for Inhibitors of human tyrosyl-DNA phosphodiesterase 1 (TDP1): qHTS in cells in absence of CPT; DT40 Tdp1-/- hTDP1 cells, no CPT, ATP luminescence, 48 h; Potency, µM (highest dose often 46.2 µM), without a hit: top-dose activity change, negative = growth inhibition, hits mostly inhibitors; hit rate 15% among 420,000; AID 686978, 2013; further: nearly all actives have a fitted effect of over 55% in size
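Growth kinetics read by CellTiter-Glo luminescence after ≥48 hr at 37 °C. Cells: DT40 Tdp1-/- stably carrying human TDP1, 400 per well, compound exposure in the absence of CPT (DMSO vehicle).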
TDP1 cell CPT – growth inhibition of DT40 Tdp1-/-;hTDP1 cells with camptothecin (screen for TDP1 inhibitors) | chicken DT40 Tdp1-/-;hTDP1 cells + 20 nM CPT, ATP luminescence, 48 h | Potency, µM (highest dose often 46.2 µM), inactives show top-dose activity change, negative = growth inhibition, usual class: inhibitors | hit rate 12% among 420,000; further: nearly all actives have a fitted effect of over 55% in size
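Chicken DT40 Tdp1-/- cells stably complemented with human TDP1 were seeded at 400 cells/well in medium containing 20 nM camptothecin, exposed to pin-transferred compounds, and grown at 37 °C for at least 48 hr. Viability was read as ATP luminescence.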
TDP1 inh – inhibitors of human tyrosyl-DNA phosphodiesterase TDP1 | Q9NUW8 | recombinant TDP1, AlphaScreen DNA substrate cleavage | Potency, µM (top dose mostly 130 µM), without a hit: at the top dose activity change, negative = inhibition, most hits filed as inhibitors | hit rate 0.28% among 350,000; further: nearly all actives have a fitted effect of over 40% in size
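Compounds were preincubated with Tdp1 (1 nM final) for 15 min at room temperature before substrate (15 nM final) started a 5 min reaction; beads (10 ug/ml final) were then added for 10 min before AlphaScreen detection.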
Starred values were filed as active, the others as inactive; ? = inconclusive; . = no result given; [ ] = dose if it differs, or a comment. The call rests on the fitted dose curve; in most records, active means well fitted curve in the direction sought with a large enough effect; inconclusive means small, poorly fitted or top-dose-only effect, or another doubt; inactive means no such curve, though single readings can be large; an effect the other way counts as inactive or inconclusive. On the % scale 0 is the no-effect control and ±100 the full control effect; potency means the concentration at half of the fitted maximal effect.

SMILES	RORgamma inh	VP16 counter	DT40 TDP1 no CPT	TDP1 cell CPT	TDP1 inh
COc1ccc(CNC(=O)c2cc3c(=O)n(Cc4ccco4)ccc3nc2C)c(OC)c1	.	.	?	?	6%
CCN1CCN(c2ccc(Cl)cc2NC(=O)c2ccc(-n3nc(C)cc3C)cc2)CC1	.	.	?	21µM*	2%
CC(C)(C)C(=O)[C@@H]1[C@@H]2C(=O)N(Cc3ccccc3)C(=O)[C@@H]2[C@H]2c3ccccc3C=CN12	11µM*	?	.	.	71µM*
COc1ccc(C(CNC(=O)COc2ccccc2)N2CCOCC2)cc1 (stereo not given)	.	.	3%	7%	0%
CCCC(=O)OCC(=O)NC1CCCc2ccccc21 (stereo not given)	8%	-5%	0%	0%	0%
CCCN1CCC2(CC1)C(C#N)=C(N)Oc1c2sc2nc(C)cc(C)c12	-9%	-4%	?	?	6%
CCOC(=O)N1CCN(CC(O)COc2ccccc2C(C)CC)CC1 (stereo not given)	-6%	2%	-8%	-4%	2%
Cc1nc(SCc2nc3ccccc3[nH]2)c2oc3ccccc3c2n1	14µM*	?	?	21µM*	3%
CC(=O)Nc1nc(-c2ccccc2)nc(-c2ccccc2OC(C)=O)n1	-3%	-25%	18µM*	?	5%
Cc1cc(SCC(=O)NC(=O)NCc2ccco2)nc2ccccc12	-20%	-1%	-24%	?	6%
CCN1C(Nc2ccccc2)=NC[C@@H]1Cc1ccccc1	-17%	3%	-23%	?	.
COC(=O)c1sccc1NC(=O)CN(C)NS(=O)(=O)c1ccc(F)cc1	-9%	-3%	?	18µM*	3%
COc1cccc(C(=O)Nc2cccc(OCC(=O)c3ccccc3)c2)c1	-44%	?	?	23µM*	-5%
O=C(COC(=O)c1ccncc1)c1ccc(Cl)c(Cl)c1	33%	3%	-8%	2%	-1%
C/C(=N\NC(=O)c1cc(Br)ccc1O)c1cccs1	10µM*	?	-24%	?	8%
COc1ccc(-c2cc(C(=O)Nc3ccc(S(=O)(=O)Nc4onc(C)c4C)cc3)c3ccccc3n2)cc1OC	0%	-5%	-5%	9%	-3%
CCN(C(=O)COC(=O)c1ccc(C)c(S(=O)(=O)N2CCCCC2)c1)C1CCS(=O)(=O)C1 (stereo not given)	.	.	-9%	-11%	.
COC(=O)c1ccc(Nc2cc(C)nc3ccccc23)cc1	-45%	?	18µM*	?	4%
CCOc1ccccc1N1CCN(C(=O)c2cc3c(s2)CCC3)CC1	-22%	-2%	?	?	10%
CC(OC(=O)c1ccc(NS(=O)(=O)c2cccs2)cc1)C(=O)N(C)C1CCCCC1 (stereo not given)	?	-28%	-7%	1%	0%
O=C(NNC(=O)c1cc(-c2ccc(Cl)cc2Cl)nc2ccccc12)Nc1ccccc1	?	0%	21µM*	?	4%
Cc1ccccc1OCc1nc2ccccc2c(=O)n1/N=C/c1cn[nH]c1-c1ccccc1	20%	-3%	21µM*	?	9%
CCN1CCCC1CNC(=O)C1c2ccccc2C(=O)N(CCOC)C1c1ccc(F)cc1 (stereo not given)	-1%	-5%	3%	-24%	1%
CC1=C(c2ccc(C)c(C)c2)S(=O)(=O)N=C1N1CCN(c2cccc(C)c2)C(C)C1 (stereo not given)	.	.	10µM*	18µM*	6%
CCCCn1c(N)c(N(CC(C)C)C(=O)Cn2c(=O)cnc3ccccc32)c(=O)[nH]c1=O	.	.	0%	24%	-14%
SMILES	RORgamma inh	VP16 counter	DT40 TDP1 no CPT	TDP1 cell CPT	TDP1 inh
CCN(CC)S(=O)(=O)c1cccc(NC(=O)CSc2nc3ccccc3[nH]2)c1	33%	0%	16µM*	23µM*	-5%
O=C(COC(=O)c1cc(S(=O)(=O)N2CCCCC2)ccc1N1CCOCC1)NCCc1ccc(F)cc1	-27%	-2%	10µM*	-22%	-2%
CC(C)(C)CC(=O)N1CCC(c2nc3c(nnn3Cc3c(F)cccc3Cl)c(=O)[nH]2)CC1	7%	-14%	?	16µM*	3%
COC(=O)c1ccccc1S(=O)(=O)N1CCC(NC(=O)c2ccccc2)CC1	29%	5%	0%	-8%	.
CCOC(=O)CC(=O)CSc1nc(-c2cccnc2)cc(C)c1C#N	-8%	-5%	8%	10%	0%
COc1ccc(OC)c(S(=O)(=O)NCC(c2ccc(F)cc2)N2CCN(C)CC2)c1 (stereo not given)	.	.	-15%	-6%	.
CN1CCN(C2=C(NS(=O)(=O)c3ccccc3)C(=O)c3ccccc3C2=O)CC1	11µM*	13µM*	?	23µM*	5%
Cc1c(C(=O)N2CCN(c3ccc(C(F)(F)F)cn3)CC2)oc2ccccc12	3%	-9%	18µM*	23µM*	-2%
O=C(N[C@@H](Cc1ccccc1)C(=O)N1CCN(S(=O)(=O)c2ccccc2F)CC1)c1ccco1	.	.	?	?	1%
O=[N+]([O-])c1cccc(-c2nn(-c3ccccc3)cc2CO)c1	1%	-3%	?	-20%	.
Cc1nc2ccccc2c(=O)n1/N=C/c1cn[nH]c1-c1ccccc1	?	-8%	15µM*	?	1%
O=C(CSc1nc2c([nH]c3ccccc32)c(=O)n1-c1ccccc1)Nc1ccc2c(c1)OCO2	.	.	23µM*	?	2%
Cc1ccc2[nH]c3ccccc3c(=O)c2c1	-12%	?	12µM*	12µM*	.
O=C(CSc1ccccn1)NC1CCCc2c1cnn2-c1ccccc1F (stereo not given)	.	.	16µM*	-26%	.
COCCCNCCCCOc1ccc(Br)cc1C	-35%	8%	23µM*	?	5%
CCO[C@@H]1OC(C(=O)N2CCCCCCC2)=C[C@H](C2CCCCC2)[C@H]1CCCO	-5%	-16%	?	13µM*	5%
COc1ccc(CCNC(=S)NC(=O)c2ccccc2)cc1C	10µM*	?	?	?	7%
O=C(Nc1cccc(C(=O)N2CCCc3ccccc32)c1)c1ccccc1	-75%	?	21µM*	?	.
